Only some compounds are listed: those with a hit (about 10% of all), similar ones and a draw of the others.
RORg inh: qHTS for inhibitors of ROR gamma transcriptional activity; Potency, µM (series often up to 53.6 µM), without a hit: top-dose activity change, negative = inhibition, usual class: inhibitors; Drosophila S2 Gal4-RORgamma UAS-luciferase reporter, 20 h; hit rate 5.4% among 310,000; note: % is set by controls: 0 for no effect and ±100 for the full control effect; nearly all actives have a fitted effect of over 60% in size
Target sequence (P51450 whole entry, looked up, the tested form may be a part): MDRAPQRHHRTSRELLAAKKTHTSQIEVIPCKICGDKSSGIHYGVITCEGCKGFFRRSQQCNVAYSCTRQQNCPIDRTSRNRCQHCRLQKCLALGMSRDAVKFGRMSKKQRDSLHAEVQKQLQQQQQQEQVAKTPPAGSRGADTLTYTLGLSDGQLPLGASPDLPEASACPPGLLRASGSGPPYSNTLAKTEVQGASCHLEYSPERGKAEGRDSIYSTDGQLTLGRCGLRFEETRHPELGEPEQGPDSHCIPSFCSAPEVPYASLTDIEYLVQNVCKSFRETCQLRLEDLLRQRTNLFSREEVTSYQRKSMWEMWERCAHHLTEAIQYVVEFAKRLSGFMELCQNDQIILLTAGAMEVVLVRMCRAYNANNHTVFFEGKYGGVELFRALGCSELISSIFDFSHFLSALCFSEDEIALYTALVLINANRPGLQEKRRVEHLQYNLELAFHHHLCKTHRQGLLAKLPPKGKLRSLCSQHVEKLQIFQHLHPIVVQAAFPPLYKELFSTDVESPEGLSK
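Drosophila Schneider cells stably carrying a metallothionein-driven Gal4 DBD–ROR gamma fusion and a UAS-Photinus luciferase reporter were exposed to compound for 1 hr, then induced with copper sulfate (700 uM final) for 20 hr at ambient temperature before luminescence reading.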
KB-V1 MDR tox: qHTS assay for MDR1-selective chemotherapeutics: Primary screen using the drug-selected MDR subline cells KB-V1; KB-V1 MDR cells viability, CellTiter-Glo, 72 h; Potency, µM (top dose mostly 46.1 µM), actives largely listed as cytotoxic; hit rate 3.4% among 400,000; note: % is set by controls: 0 for no effect and ±100 for the full control effect; nearly all actives have a fitted effect of over 60% in size
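Following 72 h at 37 degrees C with compound, KB-V1 cell viability was read by CellTiter-Glo luminescence, medium being phenol-red-free DMEM plus 10% FBS; concentration-response parameters came from normalized, curve-fitted qHTS data.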
SW480 rerep: A quantitative high throughput screen for small molecules that induce DNA re-replication in SW480 colon adenocarcinoma cells | SW480 DNA re-replication, Hoechst DNA content imaging, 48 h | Potency, µM (titrated, usually from 46.1 µM), without a hit: at the highest dose re-replication activation, hits mostly activators | hit rate 1.8% among 340,000 | AID 624297, 2012; note: % of control where 0% means no effect; nearly all actives have a fitted effect of over 55% in size
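DNA re-replication was detected as more nuclei of elevated Hoechst intensity after 48 hr exposure to compound (23 nL pinned per well of 250 cells).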
MCF10A rereplic: A quantitative high throughput screen for small molecules that induce DNA re-replication in MCF 10a normal breast cells; MCF 10A DNA re-replication, Hoechst nuclear intensity, 48 h; Potency, µM (highest dose often 46.1 µM), inactives show at the highest dose activity, positive = re-replication, usual class: activators; hit rate 2.9% among 350,000; AID 624296, 2012; note: % of control where 0% means no effect; nearly all actives have a fitted effect of over 50% in size
KB-3-1 cytotox: qHTS assay for MDR1-selective chemotherapeutics: Primary screen using the parental adenocarcinoma cell KB-3-1; KB-3-1 viability, CellTiter-Glo ATP luminescence, 72 h; Potency, µM (top dose mostly 46.1 µM), hits mostly cytotoxic; hit rate 1.4% among 400,000; AID 1347075, 2019; note: % is set by controls: 0 for no effect and ±100 for the full control effect; nearly all actives have a fitted effect of over 60% in size
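Cytotoxicity in the drug-sensitive parental line KB-3-1 was scored as loss of CellTiter-Glo luminescence following 72 h incubation with compound. Values come from curve fitting of normalized concentration-response data.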
VP16 counter: VP16 counterscreen qHTS for inhibitors of ROR gamma transcriptional activity. Potency, µM (highest dose often 53.6 µM), for the others: at the top dose activity, negative = inhibition, usual class: inhibitors. Drosophila S2 Gal4-VP16 UAS-luciferase, luminescence, 20 h. hit rate 3.5% among 310,000. AID 2546, 2010;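 note: Gal4-VP16 expression switched on by copper sulfate through the metallothionein promoter; % is set by controls: 0 for no effect and ±100 for the full control effect; nearly all actives have a fitted effect of over 50% in size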
The depositor's hits bear a star; i = inactive; ? = inconclusive; / = not tested or not shown; [ ] = another dose, or the depositor's remark. Calls come from the whole dose curve; as a rule, active = well fitted curve in the direction sought with a large enough effect; inconclusive = small, poorly fitted or top-dose-only effect, or another doubt; inactive = no such curve, though single readings can be large; an effect the other way counts as inactive or inconclusive. Potency is the fitted concentration of half-maximal effect.

SMILES	RORg inh	KB-V1 MDR tox	SW480 rerep	MCF10A rereplic	KB-3-1 cytotox	VP16 counter
Cc1cc2[nH]c(=O)cc(-c3ccccc3)n2n1	11µM*	i	2%	10%	i	18µM*
Cc1ccc(-c2nc(C)c(C(=O)O)s2)cc1	8.9µM*	?	-14%	-8%	i	?
CCCn1c(SCc2nc(-c3ccc(OC)c(OC)c3)no2)nnc1-c1ccccc1	/	?	/	/	i	/
Cc1ccc(Cn2ccc(NC(=O)c3noc4c3CCCCC4)n2)cc1	?	5.2µM*	5%	18%	?	0%
O=C(Nc1ccc(F)cc1F)C1CCN(C(=O)c2cnn(-c3ccccc3)c2-n2cccc2)CC1	/	i	/	/	i	/
CCC(=O)N1CCc2cc(Br)cc(S(=O)(=O)N3CCN(c4ccc(C)cc4)C(C)C3)c21 (configuration not stated)	/	i	/	/	i	/
CC(C)(C)OC(=O)CNC(=O)c1nc[nH]c1C(=O)N1CCN(c2ccccc2)CC1	13µM*	i	-9%	5%	i	-24%
Cc1ccc(-c2cc(-c3ccccc3)nc(N/N=C/c3cccnc3)n2)cc1	/	?	?	9.2µM*	i	/
CCCCN1C(=O)c2ccc(C(=O)NC3(C)CCS(=O)(=O)C3)cc2C1=O (configuration not stated)	/	i	-2%	9%	i	/
Cc1ccc2c(c1)[C@H]1[C@H](CO2)[C@H](c2ccccc2)[C@]2(C)C(=O)Nc3cc(F)ccc3C(=O)N12	/	?	?	5.8µM*	?	/
CC(=O)Nc1ccc(S(=O)(=O)NCCC(=O)Nc2ccc(C)c(Cl)c2)cc1	17%	i	-74%	2%	i	-8%
COc1ccccc1NC(=S)N(Cc1ccco1)Cc1cc2cc(C)ccc2[nH]c1=O	1%	?	?	?	1.8µM*	5%
CCn1c(SCC(=O)N2CCCc3ccccc32)nc2ccccc2c1=O	4%	10µM*	2%	23µM*	i	-4%
COc1ccc2c(c1)C(=O)[C@@H](OC(=O)NCCOc1ccccc1)[C@H](c1ccc(OC)c(Br)c1)O2	-26%	/	/	/	/	-1%
CCOc1ccc(CNC(=S)N/N=C/c2ccc(OC)c(OC)c2)cc1	11µM*	16µM*	140%	-18%	i	10µM*
CCn1c(SCc2nnc(-c3ccccc3)o2)nc2c1c(=O)n(C)c(=O)n2C	-29%	/	/	/	/	14%
O=C(CN1CCN(C(=O)CNC(=O)c2ccc(-c3ccccc3)cc2)CC1)Nc1ccccc1Cl	/	8.2µM*	/	/	?	/
CC(c1ccccc1)n1c(-c2ccccc2F)n[nH]c1=S (configuration not stated)	7.1µM*	i	0%	-2%	i	6.3µM*
O=C(CSc1n[nH]c(-c2ccccn2)n1)Nc1ccc(Cl)cc1	2.5µM*	i	9.2µM*	20%	?	0.1µM*
COc1ccc2nc(SCCOC(=O)Nc3ccc(Cl)cc3)nc(C)c2c1	?	15µM*	-105%	?	?	?
CN1c2ccccc2-c2nc3ccccc3n2C1c1ccccn1 (configuration not stated)	4µM*	i	8%	?	i	?
Cc1ccc(Nc2nc3ccccc3c(=O)[nH]2)cc1C	?	i	1%	16%	i	-16%
Cc1ccc(NC(=O)NC2(C(=O)NCc3ccccc3)CCCCC2)cc1	-11%	i	-7%	7%	i	-11%
COC(=O)c1c(C(=O)OC)c(-c2ccc(C)cc2)n2c1CCC2	9%	15µM*	0%	-1%	i	-6%
CC(C)Cc1nc2oc3c(NCCCN4CCOCC4)ncnc3c2c2c1CCC2	5%	i	?	28%	?	-1%
SMILES	RORg inh	KB-V1 MDR tox	SW480 rerep	MCF10A rereplic	KB-3-1 cytotox	VP16 counter
c1ccc2[nH]c(-c3ccncc3)nc2c1	6%	i	-48%	-31%	i	5%
Oc1c(CN2CCOCC2)cc(-c2ccccc2)cc1CN1CCOCC1	-20%	i	-7%	-1%	i	3%
CN(C)CC(=O)Nc1nc(-c2ccccc2)cs1	11µM*	i	-8%	-10%	i	?
N#CC1=C(N)SC(N)=C(C#N)C1c1c(Cl)cccc1Cl	8.9µM*	i	-8%	15%	i	?
O=C(Nc1ccccc1)c1ccc(S(=O)(=O)NCc2ccco2)cc1	?	i	3%	1%	i	14%
O=C(O)c1cc(-c2ccco2)nc2ccccc12	-22%	?	2%	-20%	i	-10%
CCc1ccc(-n2c(=O)c3sc4ccccc4c3n(Cc3cccc(F)c3)c2=O)cc1	/	i	/	/	i	/
CCN(C1CCCCC1)S(=O)(=O)CCNC(=O)c1ccccc1	/	4.1µM*	-5%	-1%	i	/
C=CCSc1nc(-c2ccc3c(c2)OCO3)cc(C(F)(F)F)c1C#N	-12%	i	7.3µM*	15%	i	-1%
CC(C)C(=O)NNS(=O)(=O)c1ccccc1[N+](=O)[O-]	-15%	?	-2%	-9%	i	6%
CCOc1cc(N2CCOCC2)c(OCC)cc1NC(=O)c1cnccn1	/	i	0%	0%	?	/
Cc1ccc(CN2CCN(CC(=O)NCCCN3CCN(c4ccc(F)cc4)CC3)C2=O)cc1	?	i	-3%	5%	16µM*	?
COCCNC(=O)c1cc2c(=O)n3cccc(C)c3nc2n1C	-1%	5.8µM*	-1%	?	3.3µM*	2%
CCCN1CCC(=NNc2ccc(S(=O)(=O)N(CC)CC)cc2[N+](=O)[O-])CC1	17%	12µM*	?	6%	?	-13%
CCOC(=O)c1cnc(SCc2cccc3ccccc23)nc1N	18%	18µM*	-4%	15%	?	-8%

From PubChem BioAssay
